eIF4H inh = human eIF4H binding inhibitors, primary screen, translation initiation inhibitor project, biochemical, uHTS, fluorescence polarization. Eukaryotic translation initiation factor 4H (Homo sapiens), Q15056. eIF4H fluorescence polarization binding assay. inhibition, % at 35 µM. 0.94% of 290,000 active. AID 2012, 2009;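 further: calls also rest on retests at 20 µM and on dose response follow-up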
PABP FP inh = PABP poly(A) RNA binding inhibitors, primary screen, biochemical, fluorescence polarization, uHTS | Polyadenylate-binding protein 1 (Homo sapiens), P11940 | inhibition, % at 35 µM | 1% of 290,000 active | AID 2014, 2009;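 further: calls also rest on retests at 20 µM and on dose response follow-up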
PERK inh = block of dimerizer-induced PERK translation repression, primary screen, PERK inhibitor project, CHO PERK-DD cells, SEAP luminescence, HTS; Eukaryotic translation initiation factor 2-alpha kinase 3 (Homo sapiens), Q9NZJ5; CHO PERK-DD fusion, SEAP luminescence translation reporter; inhibition, % at 5.6 µM; 0.17% of 220,000 active; AID 1416, 2008;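 active means inhibition above the mean inhibition of all tested compounds plus 3 SD, set separately per screening campaign, cut at about 2.9% in these data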;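 further: PERK kinase domain activated by AP20187 dimerizer at 100 nM; 0% = DMSO with dimerizer and 100% = rapamycin at 8.4 µM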
MLLE-PAM2 inh = inhibitors of PABP1 MLLE–PAM2 peptide binding, primary screen, biochemical, fluorescence polarization, FITC-PAM2, GST-MLLE | inhibition, % at 20 µM | 0.36% of 360,000 active; in the data active means inhibition above about 35%, passing the limit was not always enough;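 further: plate controls were DMSO wells with GST-MLLE for no effect and wells lacking GST-MLLE protein for full effect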
GRK2 aptamer HTS = compounds blocking aptamer binding on GRK2 – biochemical, human GRK2, bead flow cytometry, HTS, primary screen; Beta-adrenergic receptor kinase 1 (Homo sapiens), P25098; FAM-aptamer displacement from GRK2; 0.59% of 330,000 active; AID 488847, 2010; inhibition of aptamer binding, % at 10 µM;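 active means inhibition of aptamer binding above 40%, roughly 3 SD of noise, on plates passing a quality check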;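 further: median bead fluorescence of bound FAM aptamer so fluorescent compounds give negative values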
Numbers without * were called inactive; u = inconclusive; x = no result shown; + = active, no number; ! = not confirmed by another sample. Sampled rows, rich in hits. Any-hit rate of the full collection: about 1.9%. Unless noted, how the calls were made is not given here.

SMILES	eIF4H inh	PABP FP inh	PERK inh	MLLE-PAM2 inh	GRK2 aptamer HTS
CC(Nc1cc(C)cc(C)c1)=[N+](C)CCNS(=O)(=O)c1ccc(Cl)cc1	2	49	x	-135	48*
CCN(CC)S(=O)(=O)c1ccc(C(=O)NCC(=O)NCc2ccc3c(c2)OCO3)cc1	x	x	x	-14	x
COC(=O)CCCC1=CC2=CC(=O)C(C)(OC(=O)c3cccs3)C(=O)C2=CN1Cc1ccco1 (stereo not given)	61*	50*	x	10	4
CC(C)OC(=O)c1c(N)n(CCCN2CCOCC2)c2nc3ccccc3nc12	-8	-6	-2	2	1
CSc1ccc(C2Nc3cccc4cccc(c34)N2)cc1	90*	26*	x	0	0
O=C1Nc2ccccc2S/C1=C\C(=O)N1CCCC1	7	-7	0	x	81*
Cc1cc(C(=O)C(C)Cl)c(C)n1Cc1ccco1 (stereo not given)	101*	1.6*	0	4	0
Cc1oc2c(C)c3oc(=O)c(CCC(=O)NCCN4CCOCC4)c(C)c3cc2c1C	-4	0	x	-6	2
CCOc1ccc(NC2=CC(=O)CC(c3ccco3)C2)cc1 (stereo not given)	-2	1	0	-11	0
CCCCC1=CC2=CC(=O)C(C)(OC(=O)CC)C(=O)C2=CN1Cc1ccccc1 (stereo not given)	36	30	x	-20	3
NC(=S)n1[nH]c(-c2ccc([N+](=O)[O-])cc2)c(N=Nc2ccc(Cl)cc2)c1=O	u	6.3*	0	38	x
CC(=O)N1CC[n+]2c(-c3ccc(Cl)cc3Cl)csc21	-4	0	0	22	52*
C#CCN1C(=O)S/C(=C\c2ccc(-c3ccc(C(=O)O)cc3C)o2)C1=O	76*	72*	x	4	12
O=C1N=C(N2CCOCC2)S/C1=C/c1cc2c(cc1[N+](=O)[O-])OCO2	87*	59*	-1	-7	0
Cc1cccc(-c2n[nH]c(=S)n2/N=C/C=C/c2ccco2)c1	85*	57*	0	-4	x
C#Cc1ccc(C(=O)NCc2ccc(N3CCCC3=O)cc2)cc1	61	+	1	15	3
COC(=O)c1ccc(C(=O)OC)c(NC(=S)N2CCC(C(N)=O)CC2)c1	7	0	1	7	2
O=C(NS(=O)(=O)Nc1ccccn1)c1c[nH]c2ccccc12	2	5	x	4	0
Cc1cccc(NC(=O)COc2coc(CN3CCN(c4ccccc4)CC3)cc2=O)c1C	x	x	x	5	3
COc1ccc(Nc2cc(Nc3cc(OC)c(OC)c(OC)c3)ncn2)cc1	-16	-5	x	-11	0
O=C1N=C(N2CCOCC2)SC1=Cc1ccco1	x	x	x	13	x
c1csc(-c2nn3c(Cn4nnc5ccccc54)nnc3s2)c1	-4	-8	0	0	0
CC1=CC(C#N)(C#N)C(C#N)(C#N)C(c2ccccc2)N1 (stereo not given)	102*	102*	1	x	1
CN(CC(=O)NCCc1ccccc1)Cc1ccco1	-8	-2	x	-3	1
CCOC(=O)c1sc(N)c(C#N)c1CSc1nc2ccc(C)cc2[nH]1	-10	-1	-1	-120	2
SMILES	eIF4H inh	PABP FP inh	PERK inh	MLLE-PAM2 inh	GRK2 aptamer HTS
N#Cc1cccn1-c1nccs1	9	-10	1	2	1
Cc1ccc(NS(=O)(=O)c2cccc(C(=O)N3CCCCCCC3)c2)cc1	x	x	x	-6	0
O=C(Nc1ccc2c(c1)nc1n2CCN(C2CCCCC2)C1)c1ccco1	94*	22	2	-29	x
CCCS(=O)(=O)c1ccc(COC(=O)c2cccc(NC(=O)C(C)C)c2)cc1	+	54*	0	5	4
Cc1cc(NC(=O)NC(C)(C(F)(F)F)C(F)(F)F)no1	-1	-17	1	-3	3
O=C1NN(c2cccc(Br)c2)C(=O)/C1=C/c1ccc(-c2cc([N+](=O)[O-])ccc2O)o1	96*	47	2	-10	0
COc1ccc(-[n+]2c(C)cc(/C=C3\Sc4ccccc4N3C)cc2C)cc1	0	-2	-1	-196	79*
COc1ccccc1CNC(=O)C1(C)CCN1Cc1ccc2ccccc2c1 (stereo not given)	x	x	x	-4	x
Cc1ccc(C(=O)N/N=C/c2cccc(OC(=O)/C=C/c3ccco3)c2)cn1	86*	55	0	2	14
C[C@@H]1CN(S(=O)C(C)(C)C)[C@@H](CCO)/C1=C\CCO (stereo not given in full)	x	x	x	-4	x
CCn1c(CSc2nc3ccccc3[nH]2)nc2cc(C(=O)O)ccc21	14	26	1	-34	4
O=[N+]([O-])c1ccc(OS(=O)(=O)Cc2ccccc2)cc1	2.5*	70*	0	7	0
O=C1NC(=Nc2ccccc2)S/C1=C\C=C\c1ccco1	80	-6	0	-53	6
O=c1cc[nH]c2c1ccc1c(=O)cc[nH]c12	86*	33	x	4	0
C=CCNC(=O)CSc1nnc(-c2ccccn2)n1Cc1ccccc1	u	52*	-1	5	1
O=c1[nH][nH]c(=O)c2c1[nH]c(=S)n2Cc1ccccc1	x	x	x	6	x
COc1ccc(CCN(C)C(=O)CSc2nc3ncc(Cl)cc3[nH]2)cc1OC	8	1	0	-25	0
Cc1ccc(CNC(=S)Nc2ccc(C)c([N+](=O)[O-])c2)cc1	-9	-6	1	0	50*
CC(C)N1CCC(N2CCN(CC#Cc3ccccc3)CC2CCO)CC1 (stereo not given)	-9	4	0	-5	0
COc1ccc(CNC(=O)CCS(=O)(=O)c2ccc3nc(C)sc3c2)cc1	x	x	x	-1	x
NC(=O)C12CCCC(Br)(CCC1)C2	-9	3	0	-8	0
O=C(CC(C(=O)O)c1cccc(Br)c1)c1ccc(Cl)cc1 (stereo not given)	-6	9	x	-14	0
CCCCn1c(=O)[nH]c2nc3cc(NC(C)=O)ccc3nc2c1=O	98*	58*	0	59	0
O=c1[nH]nc(Sc2ccccc2)c(=S)[nH]1	x	x	x	45*	x
O=C(NC(=S)Nc1ccc(S(=O)(=O)Nc2nccs2)cc1)c1cccnc1	10	-6	0	41*	9
CC(=O)Nc1ccc(C(=O)CN2C(=O)NC3(CCOc4ccccc43)C2=O)c(F)c1 (stereo not given)	x	x	x	-12	0
CSCCC(NC(=O)c1ccc([N+](=O)[O-])cc1Cl)C(=O)OC(C)C(=O)NCc1ccco1 (stereo not given)	x	x	x	5	0

Compound activity from PubChem.
